Measured values from PubChem BioAssay (EPA / NIEHS).
Calls of active or inactive are those of the source. The calls were made as follows: active = hit-call score of the fitted dose curve at least 0.9, where 1 is the maximum; inactive = score below 0.9.

read-out: Ezrin (EZR), EZR (gene 7430); assay: LTEA_HepaRG_EZR: Life Technologies and Expression Analysis (LTEA) Assay for Ezrin (EZR) using HepaRG (AID 2283491); conditions: mRNA level, 48 h; actives raise or lower the signal
In short: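 Gain or loss of EZR mRNA is scored relative to 0.5% DMSO in human HepaRG cultures treated 48 h with test chemicals in duplicate, eight half-log concentrations from 100 uM.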

Sequence of Cytochrome P450 3A7 (Homo sapiens) (P24462 whole entry, looked up): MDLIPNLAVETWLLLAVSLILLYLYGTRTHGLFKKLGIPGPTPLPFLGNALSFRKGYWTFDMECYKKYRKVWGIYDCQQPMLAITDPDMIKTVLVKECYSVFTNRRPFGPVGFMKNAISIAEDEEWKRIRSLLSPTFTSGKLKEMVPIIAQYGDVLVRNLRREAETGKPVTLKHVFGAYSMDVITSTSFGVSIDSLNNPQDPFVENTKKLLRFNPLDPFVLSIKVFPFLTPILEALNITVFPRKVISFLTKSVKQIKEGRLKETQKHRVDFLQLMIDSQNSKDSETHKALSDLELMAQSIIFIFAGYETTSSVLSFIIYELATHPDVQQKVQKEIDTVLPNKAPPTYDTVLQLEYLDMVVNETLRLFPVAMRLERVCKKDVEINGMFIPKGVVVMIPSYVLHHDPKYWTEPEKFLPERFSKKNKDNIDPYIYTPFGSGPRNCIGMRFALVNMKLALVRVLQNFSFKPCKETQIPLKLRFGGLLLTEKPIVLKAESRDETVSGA

Structure (SMILES) | outcome
O=C(O)Cc1ccccc1Nc1c(Cl)cccc1Cl | inactive
Cc1ccc(C(C)C)c(O)c1 | inactive
CN1CCCC1=O | inactive
Nc1ccc2c(c1)C(=O)c1ccccc1C2=O | inactive
CC1=C(/C=C/C(C)=C/C=C/C(C)=C/CO)C(C)(C)CCC1 | inactive
CCCCCCCCCCCCCO | inactive

read-out: Cytochrome P450 3A7 (Homo sapiens) (UniProt P24462); assay: LTEA_HepaRG_CYP3A7: Life Technologies and Expression Analysis (LTEA) Assay for CYP3A7 using HepaRG (AID 2283492); conditions: mRNA level, 48 h; actives raise or lower the signal
In short: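 Human HepaRG liver cells, 48 h post-plating, switched to serum-free induction medium and exposed in duplicate for 48 h. Dosing: 100 uM top, half-log dilutions, 8 points, 0.5% DMSO vehicle. Read-out: CYP3A7 mRNA, gain or loss fitted against DMSO baseline.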

Structure (SMILES) | outcome | AC50
COc1cc(C=O)ccc1O | inactive | 
COC(=O)c1ccc(O)cc1 | inactive | 
C=CCc1ccc(O)c(OC)c1 | inactive | 
CN1CCN(Cc2cc(-c3ccc4[nH]c(=O)oc4c3)co2)[C@@H](c2ccc(F)cc2)C1 |  | 11.5 µM (active)
CC(=O)OC/C=C(\C)CCC=C(C)C | inactive | 
CCCCCCCCCCCC(=O)OC | inactive | 
Oc1ccc2c(c1)OC[C@@H](N1CCC(O)(c3ccc(F)cc3)CC1)[C@H]2O | inactive | 
O=C(OCCCCCOC(=O)c1ccccc1)c1ccccc1 |  | 2.31 µM (active)
NCC1(Cc2noc(=O)[nH]2)CCCCC1 | inactive | 
CCCCOC(=O)CCCCCCCCC(=O)OCCCC | inactive | 
CCc1c(C(=O)NN2CCCCC2)nn(-c2ccc(Cl)cc2Cl)c1-c1ccc(Br)cc1 |  | 23.1 µM (active)
O=C(O)CCCCC(=O)O | inactive | 
Cc1c(C(=O)O)c(O)cc2c1C(=O)c1c(O)c([C@@H]3O[C@H](CO)[C@@H](O)[C@H](O)[C@H]3O)c(O)c(O)c1C2=O | inactive | 
Cc1ccc(C)c(O)c1C | inactive | 
OC[C@@H](O)[C@@H](O)[C@H](O)[C@H](O)CO | inactive | 
C1CCC(SSC2CCCCC2)CC1 | inactive | 
Cc1oc(-c2ccccc2)nc1CCOc1cccc2c1ccn2CCC(=O)O |  | 11.4 µM (active)
Cc1ccccc1Cl | inactive | 
c1cc(-c2ccncc2)ccn1 |  | 50 µM (active)
Cc1cc(=O)[nH]c(=S)[nH]1 | inactive | 
Cc1cccc([N+](=O)[O-])c1C | inactive | 
CCCCCCOCCO | inactive | 
CC(CO)OC(C)CO (stereo not drawn) (tested in a mixture with another compound) | inactive | 
O=C(O)Cc1ccccc1Nc1c(Cl)cccc1Cl | inactive | 
Cc1ccc(C(C)C)c(O)c1 | inactive | 
CN1CCCC1=O | inactive | 
Nc1ccc2c(c1)C(=O)c1ccccc1C2=O | inactive | 
CC1=C(/C=C/C(C)=C/C=C/C(C)=C/CO)C(C)(C)CCC1 | inactive | 
CCCCCCCCCCCCCO | inactive | 

read-out: CYP3A5 (gene 1577); assay: LTEA_HepaRG_CYP3A5: Life Technologies and Expression Analysis (LTEA) Assay for CYP3A5 using HepaRG (AID 2283493); conditions: mRNA level, 48 h; actives raise or lower the signal
In short: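 mRNA levels were quantified by qRT-PCR on Fluidigm arrays and normalized to three housekeeping genes. Differentiated HepaRG cells received 48 h exposure (top 100 uM, half-log steps, 0.5% DMSO vehicle, duplicate); bidirectional fitting versus DMSO.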

Structure (SMILES) | outcome | AC50
COc1cc(C=O)ccc1O | inactive | 
COC(=O)c1ccc(O)cc1 | inactive | 
C=CCc1ccc(O)c(OC)c1 | inactive | 
CN1CCN(Cc2cc(-c3ccc4[nH]c(=O)oc4c3)co2)[C@@H](c2ccc(F)cc2)C1 | inactive | 
CC(=O)OC/C=C(\C)CCC=C(C)C | inactive | 
CCCCCCCCCCCC(=O)OC | inactive | 
Oc1ccc2c(c1)OC[C@@H](N1CCC(O)(c3ccc(F)cc3)CC1)[C@H]2O | inactive | 
O=C(OCCCCCOC(=O)c1ccccc1)c1ccccc1 | inactive | 
NCC1(Cc2noc(=O)[nH]2)CCCCC1 | inactive | 
CCCCOC(=O)CCCCCCCCC(=O)OCCCC | inactive | 
CCc1c(C(=O)NN2CCCCC2)nn(-c2ccc(Cl)cc2Cl)c1-c1ccc(Br)cc1 |  | 50 µM (active)
O=C(O)CCCCC(=O)O | inactive | 
Cc1c(C(=O)O)c(O)cc2c1C(=O)c1c(O)c([C@@H]3O[C@H](CO)[C@@H](O)[C@H](O)[C@H]3O)c(O)c(O)c1C2=O | inactive | 
Cc1ccc(C)c(O)c1C | inactive | 
OC[C@@H](O)[C@@H](O)[C@H](O)[C@H](O)CO | inactive | 
C1CCC(SSC2CCCCC2)CC1 | inactive | 
Cc1oc(-c2ccccc2)nc1CCOc1cccc2c1ccn2CCC(=O)O | inactive | 
Cc1ccccc1Cl | inactive | 
c1cc(-c2ccncc2)ccn1 | inactive | 
Cc1cc(=O)[nH]c(=S)[nH]1 | inactive | 
Cc1cccc([N+](=O)[O-])c1C | inactive | 
CCCCCCOCCO | inactive | 
CC(CO)OC(C)CO (stereo not drawn) (tested in a mixture with another compound) | inactive | 
O=C(O)Cc1ccccc1Nc1c(Cl)cccc1Cl | inactive | 
Cc1ccc(C(C)C)c(O)c1 | inactive | 
CN1CCCC1=O | inactive | 
Nc1ccc2c(c1)C(=O)c1ccccc1C2=O |  | 1.6 µM (active)
CC1=C(/C=C/C(C)=C/C=C/C(C)=C/CO)C(C)(C)CCC1 | inactive | 
CCCCCCCCCCCCCO | inactive | 

read-out: Fatty Acid-Binding Protein 1 (FABP1), FABP1 (gene 2168); assay: LTEA_HepaRG_FABP1: Life Technologies and Expression Analysis (LTEA) Assay for Fatty Acid-Binding Protein 1 (FABP1) using HepaRG (AID 2283494); conditions: mRNA level, 48 h; actives raise or lower the signal
In short: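 Values reflect bidirectional concentration-response fitting of FABP1 mRNA change against 0.5% DMSO controls. Human HepaRG cultures received eight half-log doses (top 100 uM) for 48 h; expression quantified by TaqMan qRT-PCR with housekeeping-gene normalization.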

Structure (SMILES) | outcome | AC50
COc1cc(C=O)ccc1O | inactive | 
COC(=O)c1ccc(O)cc1 | inactive | 
C=CCc1ccc(O)c(OC)c1 | inactive | 
CN1CCN(Cc2cc(-c3ccc4[nH]c(=O)oc4c3)co2)[C@@H](c2ccc(F)cc2)C1 | inactive | 
CC(=O)OC/C=C(\C)CCC=C(C)C | inactive | 
CCCCCCCCCCCC(=O)OC | inactive | 
Oc1ccc2c(c1)OC[C@@H](N1CCC(O)(c3ccc(F)cc3)CC1)[C@H]2O | inactive | 
O=C(OCCCCCOC(=O)c1ccccc1)c1ccccc1 | inactive | 
NCC1(Cc2noc(=O)[nH]2)CCCCC1 | inactive | 
CCCCOC(=O)CCCCCCCCC(=O)OCCCC | inactive | 
CCc1c(C(=O)NN2CCCCC2)nn(-c2ccc(Cl)cc2Cl)c1-c1ccc(Br)cc1 |  | 36.2 µM (active)
O=C(O)CCCCC(=O)O | inactive | 
Cc1c(C(=O)O)c(O)cc2c1C(=O)c1c(O)c([C@@H]3O[C@H](CO)[C@@H](O)[C@H](O)[C@H]3O)c(O)c(O)c1C2=O | inactive | 
Cc1ccc(C)c(O)c1C | inactive | 
OC[C@@H](O)[C@@H](O)[C@H](O)[C@H](O)CO | inactive | 
C1CCC(SSC2CCCCC2)CC1 | inactive | 
Cc1oc(-c2ccccc2)nc1CCOc1cccc2c1ccn2CCC(=O)O |  | 87.6 µM (active)
Cc1ccccc1Cl | inactive | 
c1cc(-c2ccncc2)ccn1 | inactive | 
Cc1cc(=O)[nH]c(=S)[nH]1 | inactive | 
Cc1cccc([N+](=O)[O-])c1C | inactive | 
CCCCCCOCCO | inactive | 
CC(CO)OC(C)CO (stereo not drawn) (tested in a mixture with another compound) | inactive | 
O=C(O)Cc1ccccc1Nc1c(Cl)cccc1Cl | inactive | 
Cc1ccc(C(C)C)c(O)c1 | inactive | 
CN1CCCC1=O | inactive | 
Nc1ccc2c(c1)C(=O)c1ccccc1C2=O |  | 13.6 µM (active)
CC1=C(/C=C/C(C)=C/C=C/C(C)=C/CO)C(C)(C)CCC1 |  | 26.3 µM (active)
CCCCCCCCCCCCCO | inactive | 
